SW480 rerep: A quantitative high throughput screen for small molecules that induce DNA re-replication in SW480 colon adenocarcinoma cells. Potency, µM (highest dose often 46.1 µM), most hits filed as activators. SW480 DNA re-replication, Hoechst DNA content imaging, 48 h. 340,000 compounds, 1.8% hits. AID 624297, 2012; also: nearly all actives have a fitted effect of over 55% in size
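Compounds, transferred as 23 nL by pin tool, were incubated with cells for 48 hr; DNA content per nucleus was then quantified by Hoechst staining and fluorescence plate imaging.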
hERG WT inh: qHTS for Inhibitors of KCHN2 3.1: Wildtype qHTS. 340,000 compounds, 0.37% hits. AID 720551, 2013. activity change, % at 1.84 µM. U2OS, BacMam KCNH2, thallium flux FluxOr; active compounds read low;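 active = maximum activity change below -70%; inconclusive = maximum activity change between -70% and -50%; inactive = maximum activity change above -50%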
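U2OS cells were transduced with wild-type KCNH2 virus (2.03 x 10^8 / mL) for 4 h at room temperature, then cultured overnight at 37 C. Thallium flux was read with FluxOr dye. Rate constants were normalized to DMSO controls.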
KB-V1 cytotox: qHTS assay for MDR1-selective chemotherapeutics: Primary screen using the drug-selected MDR subline cells KB-V1 | AID 1347076, 2019 | 400,000 compounds, 3.4% hits | KB-V1 MDR cells viability, CellTiter-Glo, 72 h | Potency, µM (doses to about 46.1 µM), actives largely listed as cytotoxic; also: nearly all actives have a fitted effect of over 60% in size
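KB-V1 MDR subline cells in DMEM (phenol-red free, 10% FBS) exposed to compounds in qHTS concentration series for 72 h at 37 degrees C. Viability read by CellTiter-Glo luminescence; concentration-effect curves fitted after normalization and correction.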
KCNH2 3.1 inh: qHTS for Inhibitors of KCHN2 3.1: Mutant qHTS | Potassium voltage-gated channel subfamily H member 2, brain isoform KCNH2 3.1 (human) | U2OS KCNH2 3.1, thallium flux FluxOr; active compounds read low | activity change, % (tested at about 1.8 µM) | 340,000 compounds, 0.95% hits | AID 720553, 2013;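 active = maximum activity change below -70%; inconclusive = maximum activity change from -70% to -50%; inactive = maximum activity change above -50%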;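 also: thallium influx rate constant from kinetic fluorescence after stimulation buffer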
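Channel expression came from 3.1 mutant virus (1.77 x 10^8 /mL) applied to suspended U2OS cells for 4 h. Flux was tracked with FluxOr dye plus Red40 quencher, and kinetic rate constants normalized to controls.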
KB-3-1 tox: qHTS assay for MDR1-selective chemotherapeutics: Primary screen using the parental adenocarcinoma cell KB-3-1. KB-3-1 viability, CellTiter-Glo ATP luminescence, 72 h. Potency, µM (series often up to 46.1 µM), most hits filed as cytotoxic. AID 1347075, 2019. 400,000 compounds, 1.4% hits; also: nearly all actives have a fitted effect of over 60% in size
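KB-3-1 parental drug-naive adenocarcinoma cells in DMEM/10% FBS, incubated 72 h at 37 C with pin-transferred compounds across a concentration series. Viability by CellTiter-Glo luminescence; concentration-response curves fitted after normalization.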
MCF10A rerep: A quantitative high throughput screen for small molecules that induce DNA re-replication in MCF 10a normal breast cells; AID 624296, 2012; Potency, µM (top dose mostly 46.1 µM), most hits filed as activators; MCF 10A DNA re-replication, Hoechst nuclear intensity, 48 h; 350,000 compounds, 2.9% hits; also: nearly all actives have a fitted effect of over 50% in size
Hits are given with their value; – = inactive; ? = inconclusive; · = no result shown; [ ] = another dose, or the depositor's remark. Only some compounds are listed: those with a hit (about 7.6% of all), similar ones and a draw of the others. Unless noted, calls follow the shape of the dose curve; as a rule, active = well fitted curve in the direction sought with a large enough effect; inconclusive = small, poorly fitted or top-dose-only effect, or another doubt; inactive = no such curve, though single readings can be large; an effect the other way counts as inactive or inconclusive.

SMILES	SW480 rerep	hERG WT inh	KB-V1 cytotox	KCNH2 3.1 inh	KB-3-1 tox	MCF10A rerep
CCOc1ccc(C(=O)Nc2cccc(-c3nc4ccccc4[nH]3)c2C)cc1[N+](=O)[O-]	–	–	–	-78	–	–
COC(=O)c1ccc(C2NC(=S)N(c3ccccc3)C(C)=C2C(=O)Nc2ccccc2OC)cc1 (configuration not stated)	–	–	–	–	–	–
O=C(/C=C/Nc1ccc([N+](=O)[O-])cc1Br)c1cccc2ccccc12	?	–	–	–	23µM	–
CC[n+]1c(/C=C/N(C)c2ccccc2)oc2ccc(F)cc21	?	–	–	–	5.8µM	?
COCCNC(=O)c1cccc(Nc2nc(-c3ccccc3)c3cc(Cl)ccc3n2)c1	?	–	?	–	14.6µM	2.59µM
COc1ccc(/C=C/C(=O)OCC(=O)N2CCCC2)c(OC)c1	–	–	11.6µM	–	–	–
COc1ccc(/C=N/n2cnc3scc(-c4cccs4)c3c2=O)cc1OC	–	–	–	–	–	–
CC(C)(C)OC(=O)N[C@@H](Cc1ccccc1)c1nnc(SCC(=O)c2ccc(Cl)cc2)o1	?	–	16.4µM	–	–	?
COc1ccc2oc(C(=O)c3ccccc3)c(NC(=O)CN3CCN(C)CC3)c2c1	–	–	–	–	–	–
O=Cc1ccccc1OCc1ccc2c(c1)OCO2	18µM	–	–	–	?	?
O=C(N/N=C/c1cccc2nccnc12)c1ccccc1O	14.6µM	–	–	–	?	?
Cc1ccc(OCCn2c(Br)nc3c2c(=O)n(C)c(=O)n3C)cc1	–	–	?	–	21µM	–
CCOc1ccc(N(CC(=O)NC2CCCC2)C(=O)CCC(=O)Nc2nccs2)cc1	–	–	–	–	–	–
CCOC(=O)c1cc2c(ccn2C)n1CC(=O)N(CC)CC	–	–	–	–	–	–
O=C(NCCc1ccccc1)c1ccc2nc(-c3ccco3)c(-c3ccco3)nc2c1	?	–	?	–	?	20.6µM
CCC1=Nc2cc(C(=O)N3CCC(C)CC3)ccc2Sc2ccc(C)cc21	·	·	–	·	–	·
O=C(COC(=O)c1c(Cl)cccc1Cl)Nc1ccccc1Br	–	–	18µM	–	–	?
CC1CCCCN1S(=O)(=O)c1ccc(NC(=O)c2cccs2)cc1 (configuration not stated)	–	–	?	–	–	20.6µM
OC(COC(c1ccccc1)c1ccccc1)CN1CCc2ccccc2C1 (configuration not stated)	–	?	?	?	–	?
Cc1cc(C)c(C)c(S(=O)(=O)ON2C(=O)c3ccccc3C2=O)c1C	21µM	–	–	–	–	7.3µM
CSc1nsc(SCC(=O)Nc2ccccc2C(N)=O)n1	–	–	?	–	–	?
CC(NC(=O)C1(S(=O)(=O)c2ccc(Cl)cc2)CC1)c1ccccc1 (configuration not stated)	–	–	20.6µM	–	–	–
COc1ccc2nc(SCC(=O)NC3CCCc4ccccc43)[nH]c2c1 (configuration not stated)	–	–	18µM	–	?	–
COC(=O)C1=CN(c2ccc(OC)cc2)C=C(C(=O)OC)C1c1ccc([N+](=O)[O-])cc1	–	–	–	-73	–	–
Clc1ccc(CNc2nc(CN3CCOCC3)nc3scc(-c4ccccc4)c23)cc1	–	–	21µM	–	?	13µM
SMILES	SW480 rerep	hERG WT inh	KB-V1 cytotox	KCNH2 3.1 inh	KB-3-1 tox	MCF10A rerep
COc1ccc(CN(C)C(=O)CCNS(=O)(=O)c2ccccc2)c(OC)c1	·	–	–	–	–	·
Cc1ccccc1CN(C)C(C)C(=O)Nc1ccccc1F (configuration not stated)	–	–	–	–	–	–
Cc1ccnc(NC(=O)c2cccc(S(=O)(=O)N3CCN(c4ccc(F)cc4)CC3)c2)c1	–	–	?	-72	–	–
COc1ccc(S(=O)(=O)N2CCN(c3cc(-c4ccccc4)nc4ncnn34)CC2)cc1	–	–	23µM	–	?	–
COc1ccc(NS(=O)(=O)CC23CCC(CC2=O)C3(C)C)cc1 (configuration not stated)	–	–	?	–	–	–
COc1ccc(C(=O)NC2CCSc3ccccc32)cc1S(=O)(=O)N1CCOCC1 (configuration not stated)	–	–	–	–	–	–
Cc1ccc(CCNC(=O)c2c3c(nc4ccccc24)C(=O)N(C2CCCCC2)C3)cc1	·	·	–	·	–	·
CCOc1ccc(NC(=O)c2c(NC(=O)CNCCN3CCOCC3)sc3c2CCC3)cc1	7.3µM	–	–	–	–	–
O=C(N/N=C/c1cc(Cl)ccc1O)c1cccnc1	1.3µM	–	–	–	?	?
Cn1c(=O)c2c(nc(N3CCN(c4ccccn4)CC3)n2Cc2ccc(Cl)cc2Cl)n(C)c1=O	–	–	0.65µM	–	–	–
O=C(O)c1c(Cl)c(Cl)c(Cl)c(Cl)c1-c1c2cc(I)c(=O)c(I)c-2oc2c(I)c(O)c(I)cc12	–	·	·	·	·	–
COC(=O)c1ccc(C(=O)OC)c(NC(=O)Oc2ccccc2)c1	–	–	–	–	–	–
CCC(=O)Nc1c(C#N)c2nc3ccccc3nc2n1C1CCCCC1	?	–	–	–	–	?
Cc1ccc(-c2nc(-c3ccccn3)no2)cc1	–	–	6.5µM	–	9.2µM	–
COc1cc(/C=C2/C(=N)N3C=CSC3=NC2=O)ccc1OCCCOc1ccccc1C	–	–	–	–	–	–
Cc1ccc(OCc2cc(C(=O)N(C)Cc3cnn(-c4ccccc4C)c3)no2)cn1	–	–	?	–	18µM	–
COc1ccccc1Nc1nc(-c2ccccc2F)nc2ccccc12	·	·	8.2µM	·	?	·
COc1ccc(CCNC(=O)COC(=O)Cn2cnc3ccccc32)cc1OC	–	–	–	–	–	–
COc1ccc(C)cc1NC(=O)CSc1nc(=O)n(Cc2cccnc2)c2c1CCC2	·	·	–	·	–	·
CCC(C)Nc1nc(-c2cccc(OC)c2O)nc2ccccc12 (configuration not stated)	–	–	?	–	?	?

Source: PubChem (National Center for Advancing Translational Sciences (NCATS))
